# Screen size: about 39,000 compounds; about 3,300 (8.5%) were called active. Shown is part of a subset that was picked to be rich in actives.
# System: HepG2
# Test: cytotoxicity call (relative viability < 0.9)
# Settings: 10 µM
row,SMILES,cytotoxicity call
1,Fc1ccc(Nc2ncnc3sc(-c4ccccc4)cc23)cc1,inactive
2,O=C(C[C@H]1C=C[C@H](NC(=O)CN2CCOCC2)[C@@H](CO)O1)NCCc1ccccc1,inactive
3,COc1ccc(-c2cc(=O)c3c(O)cc(O[C@@H]4O[C@H](CO[C@@H]5O[C@@H](C)[C@H](O)[C@@H](O)[C@H]5O)[C@@H](O)[C@H](O)[C@H]4O)cc3o2)cc1O,inactive
4,C[C@@H]1CCCCO[C@H](CN(C)C(=O)Nc2cccc3ccccc23)[C@H](C)CN([C@@H](C)CO)C(=O)c2cc(NC(=O)c3ccccc3)ccc2O1,inactive
5,O=c1cc(-c2ccccc2)oc2ccc(O)cc12,inactive
6,C[C@@H]1CN([C@H](C)CO)C(=O)Cc2cc(NC(=O)C3CCCCC3)ccc2O[C@H]1CN(C)S(=O)(=O)c1cn(C)cn1,inactive
7,C[C@H](C(=O)N(C)C[C@@H]1OCc2ccccc2-c2c(n(C)c3ccccc23)C(=O)N([C@H](C)CO)C[C@H]1C)c1ccccc1,inactive
8,COc1ccc(CN(C)C[C@H]2OCCCC[C@H](C)Oc3ccc(NC(=O)Nc4ccc(F)cc4)cc3C(=O)N([C@@H](C)CO)C[C@@H]2C)cc1,inactive
9,CCS(=O)(=O)Nc1ccc2c(c1)C(=O)N(C)[C@@H]1CC[C@H](CC(=O)N[C@@H]3CCN(Cc4ccccc4)C3)O[C@H]1CO2,inactive
10,C[C@@H]1CN([C@@H](C)CO)C(=O)c2cc(NC(=O)Nc3ccc(C(F)(F)F)cc3)ccc2O[C@@H]1CN(C)Cc1ccc(C(=O)Nc2ccccc2N)cc1,active
11,COc1c(C)cc(-c2cc3c(c(CCc4ccccc4)n2)[Si](C(C)C)(C(C)C)O[C@H]3c2ccccc2)cc1C,inactive
12,C/C(=C\C(=O)OCCCCCCCCC(=O)O)C[C@@H]1OC[C@H](C[C@@H]2O[C@H]2[C@@H](C)[C@H](C)O)[C@@H](O)[C@H]1O,inactive
13,C[C@@H]1CCCCO[C@@H](CN(C)C(=O)NC2CCCCC2)[C@@H](C)CN([C@H](C)CO)C(=O)c2cc(NC(=O)NC3CCCCC3)ccc2O1,inactive
14,C[C@H]1CN([C@@H](C)CO)C(=O)c2cc(C#CC3CCCC3)cnc2O[C@@H]1CN(C)S(=O)(=O)c1cccc(F)c1,active
15,COC(=O)C1=C(C)NC(C)=C(C(=O)OCCN2CCN(C(c3ccccc3)c3ccccc3)CC2)C1c1cccc([N+](=O)[O-])c1 (centres undefined),active
16,C[C@H](CO)N1C[C@H](C)[C@@H](CN(C)Cc2ccc(Oc3ccccc3)cc2)Oc2ccc(NS(=O)(=O)c3ccccc3)cc2CC1=O,inactive
17,CCC(CO)NCCNC(CC)CO.Cl.Cl (centres undefined),inactive
18,COc1ccc(NC(=O)Nc2cccc3c2O[C@H](CN(C)Cc2ccc(-c4ccccc4)cc2)[C@H](C)CN([C@@H](C)CO)C3=O)cc1,active
19,C[C@@H]1CN([C@@H](C)CO)C(=O)c2cccc(NS(=O)(=O)c3ccc(Cl)cc3)c2O[C@@H]1CN(C)Cc1ccc(C(F)(F)F)cc1,active
20,Clc1ccc(C2=Nc3cccc4cccc(c34)N2)cc1,inactive
21,O=C(C[C@H]1C=C[C@@H](NC(=O)CN2CCOCC2)[C@H](CO)O1)NCc1cccc(F)c1,inactive
22,COc1ccc(NC(=O)N(C)C[C@H]2Oc3c(NS(C)(=O)=O)cccc3C(=O)N([C@@H](C)CO)C[C@H]2C)cc1,inactive
23,CCS(=O)(=O)N1C[C@]2(CCN(CC2)Cc2cccc(c2)OC)c2c([nH]c3cc(ccc23)OC)[C@@H]1CO,inactive

row,SMILES,cytotoxicity call
1,O=C(C[C@H]1C=C[C@H](NC(=O)Cc2ccccn2)[C@@H](CO)O1)NCCc1ccncc1,inactive
2,O=C(C[C@H]1C=C[C@@H](NC(=O)Cc2ccccn2)[C@H](CO)O1)NCCCN1CCOCC1,inactive
3,C[C@@H]1CN([C@H](C)CO)C(=O)c2cc(NS(C)(=O)=O)ccc2O[C@H]1CN(C)Cc1ccc(C(=O)Nc2ccccc2N)cc1,inactive
4,CCC(=O)Nc1ccc(Cl)cc1,inactive
5,Nc1ccc([C@@H](O)[C@@H](O)CO)cc1,inactive
6,C[C@H](CO)N1C[C@H](C)[C@@H](CN(C)Cc2ccc(-c3ccccc3)cc2)Oc2ccc(NS(=O)(=O)c3ccc(F)cc3)cc2CC1=O,active
7,C[C@@H]1CN([C@@H](C)CO)C(=O)c2cc(NC(=O)Nc3ccc4c(c3)OCO4)ccc2O[C@@H](C)CCCCO[C@@H]1CN(C)C(=O)Cc1ccccc1,inactive
8,COc1ccc([Si](C)(C)[C@H]2[C@H](CC(=O)N(CCO)Cc3ccccc3)O[C@@]3(C(=O)N(Cc4ccc(N5CCC5=O)cc4)c4ccccc43)[C@@H]2C)cc1,inactive
9,O=C(O)Cn1cccn1,inactive
10,Cc1ccc(S(=O)(=O)Nc2ccc3c(c2)C(=O)N([C@@H](C)CO)C[C@H](C)[C@H](CN(C)Cc2ccc(C(F)(F)F)cc2)OCCCC[C@@H](C)O3)cc1,inactive
11,C=CCN(C#N)c1nc(N(C)C)nc(N(C)C)n1,inactive
12,CC(C)(O)CC(=O)NCCn1ccc2ncnc(Nc3ccc(Oc4cccc(C(F)(F)F)c4)c(Cl)c3)c21,inactive
13,C[C@@H]1CN([C@H](C)CO)C(=O)c2cc(NC(=O)Cc3ccccc3)ccc2O[C@@H](C)CCCCO[C@H]1CN(C)S(=O)(=O)c1cccs1,inactive
14,C[C@@H]1CN([C@@H](C)CO)C(=O)c2cccc(NC(=O)Nc3ccc(F)cc3)c2O[C@H]1CN(C)C(=O)Nc1ccc(C(F)(F)F)cc1,inactive
15,COc1ccc2c(c1OC)C(=O)OC2C1c2c(cc3c(c2OC)OCO3)CCN1C.Cl (centres undefined),active
16,COc1ccccc1-c1cnc2c(c1)C(=O)N([C@@H](C)CO)C[C@@H](C)[C@@H](CN(C)C(=O)c1cccnc1)O2,inactive
17,CC1c2cccc(O)c2C(=O)C2=C(O)C3(O)C(=O)C(C(N)=O)=C(O)C(N(C)C)C3C(O)C21.Cl (centres undefined),inactive
18,Cc1noc(C)c1S(=O)(=O)N(C)C[C@@H]1OCCCC[C@@H](C)Oc2ccc(NC(=O)Nc3ccc(F)cc3)cc2C(=O)N([C@H](C)CO)C[C@@H]1C,inactive
19,CNC[C@H]1OCCCC[C@H](C)Oc2ccc(NC(=O)c3ccncc3)cc2C(=O)N([C@H](C)CO)C[C@@H]1C,inactive
20,Cc1ccc(N2C(=O)c3ccccc3[C@](C)(C(=O)NCCN3CCOCC3)[C@@H]2c2ccc(CO)cc2)nc1,inactive
21,CN(C)Cc1cn(CC[C@@H]2CC[C@H](N)[C@@H](CO)O2)nn1,inactive
22,COc1cc(NC(=O)c2cccc(-n3cc(NC(=O)Nc4cccc(C)c4)cn3)c2)cc(OC)c1OC,active
23,OCc1cccnc1,inactive

row,SMILES,cytotoxicity call
1,CN1CCc2cccc3c2C1Cc1ccc(O)c(O)c1-3.Cl (centres undefined),active
2,C[C@H]1CCCCO[C@H](CN(C)Cc2ccc(Cl)c(Cl)c2)[C@@H](C)CN([C@@H](C)CO)C(=O)c2cc(NC(=O)Nc3cccc4ccccc34)ccc2O1,inactive
3,CCOC(=O)CSc1nnc2c3sc4nc(N5CCOCC5)c5c(c4c3ncn12)CC(C)(C)OC5,active
4,C[C@H](CO)N1C[C@H](C)[C@@H](CN(C)S(C)(=O)=O)Oc2ccc(NS(=O)(=O)c3ccccc3)cc2C1=O,inactive
5,COc1ccc(NC(=O)Nc2ccc3c(c2)CC(=O)N([C@H](C)CO)C[C@H](C)[C@@H](CN(C)Cc2ccc(C(=O)Nc4ccccc4N)cc2)O3)cc1,inactive
6,COc1ccc(S(=O)(=O)Nc2ccc3c(c2)C(=O)N([C@H](C)CO)C[C@H](C)[C@@H](CN(C)S(=O)(=O)c2ccc(Cl)cc2)OCCCC[C@@H](C)O3)cc1,active
7,C[C@@H]1CN([C@@H](C)CO)C(=O)c2cc(NS(C)(=O)=O)ccc2O[C@@H]1CN(C)Cc1ccc(C(=O)O)cc1,inactive
8,COc1ccc(NC(=O)Nc2ccc3c(c2)C(=O)N([C@H](C)CO)C[C@@H](C)[C@@H](CN(C)C(=O)Nc2ccc(C(F)(F)F)cc2)O3)cc1,inactive
9,C[C@H](CO)N1C[C@H](C)[C@@H](CN(C)Cc2ccc(-c3ccccc3)cc2)Oc2ccc(NS(=O)(=O)c3cccs3)cc2C1=O,inactive
10,COc1ccc(CN(C)C[C@@H]2OCCCC[C@H](C)Oc3ccc(NC(=O)Nc4ccc5c(c4)OCO5)cc3C(=O)N([C@@H](C)CO)C[C@@H]2C)cc1,inactive
11,C[C@H](CO)N1C[C@H](C)[C@H](CN(C)Cc2ccc(Cl)c(Cl)c2)OCCCC[C@H](C)Oc2ccc(NC(=O)C3CCCCC3)cc2C1=O,inactive
12,C[C@@H]1CN([C@@H](C)CO)C(=O)c2cc(NC(=O)Cc3ccccc3)ccc2O[C@@H](C)CCCCO[C@H]1CN(C)C(=O)C1CCCCC1,inactive
13,Cc1cncc2cccc(S(=O)(=O)N3CC[C@H](N(C/C=C/c4ccc(Br)cc4)C/C=C/c4ccc(Br)cc4)C3)c12,inactive
14,Cc1ccc(S(=O)(=O)Nc2ccc3c(c2)C(=O)N([C@@H](C)CO)C[C@H](C)[C@@H](CN(C)Cc2ccc(C(F)(F)F)cc2)OCCCC[C@H](C)O3)cc1,active
15,C[C@H]1CN([C@@H](C)CO)C(=O)c2cc(C#CCC3CCCC3)cnc2O[C@@H]1CN(C)C(=O)c1cnccn1,inactive
16,C[C@@]1(O)N(CC(=O)O)C(=O)OC12CCCCC2,inactive
17,Cc1noc(C)c1NC(=O)N(C)C[C@@H]1OCCCC[C@H](C)Oc2ccc(NC(=O)Nc3cccc4ccccc34)cc2C(=O)N([C@@H](C)CO)C[C@H]1C,inactive
18,C[C@@H]1CN([C@H](C)CO)C(=O)c2cc(NS(=O)(=O)c3ccccc3)ccc2O[C@H]1CN(C)S(C)(=O)=O,active
19,C[C@H]1CN([C@@H](C)CO)C(=O)c2cc(NC(=O)Nc3ccc(F)cc3)ccc2O[C@H]1CN(C)Cc1ccc(C(F)(F)F)cc1,inactive
20,CC(=O)N1CCN(c2ccc(OCC3COC(Cn4ccnc4)(c4ccc(Cl)cc4Cl)O3)cc2)CC1 (centres undefined),inactive
21,C[C@@H]1CN([C@H](C)CO)C(=O)c2cc(NC(=O)c3ccccc3)ccc2O[C@@H](C)CCCCO[C@H]1CN(C)Cc1ccc2c(c1)OCO2,active
22,CO[C@H]1CN(C)C(=O)c2cc(NC(=O)Nc3ccccc3)ccc2OC[C@@H](C)N(C(=O)CN(C)C)C[C@@H]1C,inactive
23,C[C@H](CO)N1C[C@H](C)[C@H](CN(C)Cc2ccc(C(F)(F)F)cc2)OCCCC[C@H](C)Oc2ccc(N(C)C)cc2C1=O,inactive

# Reference: the antibiotic and cytotoxicity screens of Wong et al. (2023)
